Publication PMC5540273 (PLoS ONE, 2017)

How the values were obtained:
Conditions in all cases: concentration: 1 μM, replicates: in singlicate; n = 1
HIPK3 = system: HIPK3
HIPK4 = system: HIPK4
HPK1 = system: HPK1
HUNK = system: HUNK
ICK = system: ICK
IGF1R = system: IGF1R
IKK-alpha = system: T1, IKK-alpha
T1 construct: gene CHUK

IKK-beta = system: T2, IKK-beta
T2 construct: gene IKBKB

IKK-epsilon = system: T3, IKK-epsilon
T3 construct: gene IKBKE

INSRR = system: INSRR
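Note: KINOMEscan kinase panel screen.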

Structure (SMILES) | %Inh (HIPK3) [%] | %Inh (HIPK4) [%] | %Inh (HPK1) [%] | %Inh (HUNK) [%] | %Inh (ICK) [%] | %Inh (IGF1R) [%] | %Inh (IKK-alpha) [%] | %Inh (IKK-beta) [%] | %Inh (IKK-epsilon) [%] | %Inh (INSRR) [%]
CCc1nc(-c2cccc(C)c2)c(-c2ccncc2)s1 | 0 | 0 | 8 | 0 | 0 | 0 | 0 | 0 | 0 | 0
OCCCNc1nccc(-c2c(-c3cccc(C(F)(F)F)c3)nn3cc(C(F)(F)F)ccc23)n1 [GW630813] | 0 | 0 | 27 | 9 | 0 | 8 | 0 | 0 | 14 | 0
Cl.c1ccc(Cn2cnc3cc(Nc4ncnc5ccccc45)ccc32)cc1 [GW272142] | 8 | 0 | 36 | 5 | 0 | 34 | 0 | 12 | 17 | 36
COC(=O)c1c(-c2ccccc2)c2cc(Br)ccc2c(=O)n1Cc1ccc(S(C)(=O)=O)cc1 | 10 | 5 | 0 | 27 | 50 | 9 | 9 | 6 | 15 | 1
COc1cc2ncn(-c3cc(OCc4ccncc4)c(C(N)=O)s3)c2cc1OC [GSK336313] | 21 | 0 | 21 | 0 | 4 | 0 | 0 | 0 | 26 | 99.3
CCCNC(=O)Nc1ccc(Oc2ncnc3ccn(C)c23)cc1 | 14 | 19 | 0 | 0 | 17 | 0 | 1 | 0 | 0 | 0
Nc1ncnc2c1ncn2-c1ccc(Cl)cc1 [AH2635] | 0 | 0 | 27 | 19 | 0 | 0 | 0 | 0 | 30 | 0
C[C@@H]1CC[C@H](C(=O)NC2CCCCC2)CN1c1cc(-c2ccc3c(N)n[nH]c3c2)nc(N)n1 [GSK2291363] | 14 | 0 | 50 | 0 | 18 | 30 | 0 | 0 | 25 | 0
O=c1cc(N2CCOCC2)nc2n(Cc3ccc(F)c(Cl)c3)ccn12 [GSK2297099] | 23 | 0 | 25 | 0 | 16 | 0 | 3 | 17 | 0 | 0
COc1ccc(-c2coc3ccc(-c4nnc(SCc5cccc(C#N)c5)o4)cc23)cc1 | 20 | 0 | 0 | 0 | 17 | 0 | 19 | 7 | 0 | 0
O=C(Nc1n[nH]c2nc(-c3ccccc3)c(Cl)cc12)C1CC1 [SB-734909] | 33 | 0 | 11 | 20 | 29 | 0 | 43 | 56 | 0 | 8
Cc1c(Cn2c(C)nn3c(=O)cc(N4CCO[C@H](C)C4)nc23)cccc1C(F)(F)F [GSK2373690] | 30 | 0 | 24 | 4 | 1 | 41 | 0 | 3 | 0 | 14
COc1cc(Nc2nccc(N3CCC(NC(=O)C4COc5ccccc5O4)C3)n2)cc(OC)c1OC (centres unmarked) [GSK1379761] | 0 | 0 | 51 | 30 | 0 | 0 | 21 | 0 | 0 | 0
COc1cccc(C2=C(Nc3cccc(C(=O)O)c3)C(=O)NC2=O)c1 [SB-390770] | 1 | 7 | 5 | 20 | 0 | 8 | 0 | 6 | 0 | 19
COc1cc(OC)cc(-c2cc3cnc(N)nc3nc2NC(=O)NC(C)(C)C)c1 | 0 | 0 | 0 | 0 | 0 | 0 | 7 | 9 | 7 | 0
O=C1NC(=O)C(c2ccccc2)=C1Nc1cccc(O)c1 [SB-390534] | 8 | 2 | 9 | 29 | 10 | 0 | 0 | 0 | 0 | 15
CCS(=O)c1ccc(-c2coc3ccc(-c4nnc(C)o4)cc23)cc1 (centres unmarked) | 21 | 0 | 11 | 0 | 10 | 0 | 10 | 6 | 0 | 0
